# Calls of active or inactive are those of the source.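 Rule for the calls: active = mean inhibition above 46.68%, the untreated control wells mean plus 3 SD; inactive = the rest.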
# Target: Nuclear receptor coactivator 1 (Homo sapiens) (UniProt Q15788)
# Assay: NCOA1 GAL4-fusion reporter inhibition – cell-based, luminescence, quadruplicate, confirmation (AID 588820);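 note: 0% = DMSO wells and 100% = gossypol 36 µM treated wells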
# Settings: HEK293 GAL4-SRC1 luciferase reporter, at 3.6 µM, hits give high values
# Chain of Nuclear receptor coactivator 1 (Homo sapiens) (Q15788 whole entry, looked up, the tested form may be a part): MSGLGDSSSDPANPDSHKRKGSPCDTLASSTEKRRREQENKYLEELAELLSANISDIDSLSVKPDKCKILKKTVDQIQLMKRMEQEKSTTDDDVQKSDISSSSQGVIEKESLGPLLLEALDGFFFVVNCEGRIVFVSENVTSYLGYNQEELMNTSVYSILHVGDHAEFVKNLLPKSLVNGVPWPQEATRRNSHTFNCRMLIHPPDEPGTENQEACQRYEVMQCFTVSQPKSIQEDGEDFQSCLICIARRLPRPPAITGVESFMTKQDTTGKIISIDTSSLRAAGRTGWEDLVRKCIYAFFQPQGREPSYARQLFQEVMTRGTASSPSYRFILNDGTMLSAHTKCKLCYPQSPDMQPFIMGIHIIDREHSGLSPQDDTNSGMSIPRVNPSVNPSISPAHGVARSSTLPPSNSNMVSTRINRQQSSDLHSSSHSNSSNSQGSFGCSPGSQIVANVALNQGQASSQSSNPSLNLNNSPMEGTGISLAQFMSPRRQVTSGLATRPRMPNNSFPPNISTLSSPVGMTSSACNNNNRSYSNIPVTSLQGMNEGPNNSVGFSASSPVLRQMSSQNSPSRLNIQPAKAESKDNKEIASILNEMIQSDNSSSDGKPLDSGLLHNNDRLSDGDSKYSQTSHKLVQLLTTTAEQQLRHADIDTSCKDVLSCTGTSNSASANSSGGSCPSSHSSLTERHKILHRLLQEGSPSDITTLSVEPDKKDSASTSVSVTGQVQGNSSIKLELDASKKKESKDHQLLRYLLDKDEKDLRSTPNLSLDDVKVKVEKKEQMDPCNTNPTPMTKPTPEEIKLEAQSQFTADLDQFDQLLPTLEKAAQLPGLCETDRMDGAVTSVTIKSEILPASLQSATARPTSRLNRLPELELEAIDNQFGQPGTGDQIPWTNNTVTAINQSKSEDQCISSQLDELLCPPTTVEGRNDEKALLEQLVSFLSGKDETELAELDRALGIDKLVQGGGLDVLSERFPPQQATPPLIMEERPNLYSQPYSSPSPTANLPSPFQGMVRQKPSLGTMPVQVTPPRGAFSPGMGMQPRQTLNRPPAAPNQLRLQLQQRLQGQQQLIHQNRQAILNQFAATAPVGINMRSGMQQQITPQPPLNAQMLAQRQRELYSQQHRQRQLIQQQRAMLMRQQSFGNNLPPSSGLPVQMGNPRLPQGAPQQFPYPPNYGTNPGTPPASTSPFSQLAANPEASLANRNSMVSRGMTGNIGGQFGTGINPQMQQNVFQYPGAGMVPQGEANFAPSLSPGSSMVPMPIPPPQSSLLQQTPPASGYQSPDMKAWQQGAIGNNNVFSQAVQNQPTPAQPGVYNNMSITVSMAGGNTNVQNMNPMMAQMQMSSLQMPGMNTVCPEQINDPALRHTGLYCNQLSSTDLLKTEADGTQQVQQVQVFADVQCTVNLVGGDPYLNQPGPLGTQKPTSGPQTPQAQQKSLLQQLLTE
row,Compound,inhibition
1,O=C(CCC(=O)Nc1ccc(Br)cc1)N/N=C/c1ccccc1O,29.2% (inactive)
2,C=C1C(=O)O[C@@H]2[C@H]1CC[C@H](C)[C@]1(O)CCC(=O)[C@@]21C,-18% (inactive)
3,O=C(CNC(=O)Cc1ccccc1)N=Nc1c(O)n(Cc2ccc3c(c2)OCO3)c2ccccc12,3.52% (inactive)
4,O=C(CS(=O)c1ccc(F)cc1)N1CCOCC1 (stereo not given),-1.56% (inactive)
5,O=C(NCC[C@@H]1C[C@@H]2C=C[C@H]1C2)c1cc(COc2ccc(F)cc2F)on1,-4.95% (inactive)
6,CCC(CC)C(=O)N(C)c1c(C)nc2c(OCc3ccc(OC(F)F)cc3)cccn12,-18.2% (inactive)
7,COc1ccc(Oc2nc3c(c(=O)n(C)c(=O)n3C)n2C)cc1,24.8% (inactive)
8,O=C(Nc1cccc(F)c1)/C(=C\c1ccco1)NC(=O)c1ccco1,-13.4% (inactive)
9,CSC1=NCCCN1C(=O)c1c(-c2ccccc2Cl)noc1C,0.66% (inactive)
10,NS(=O)(=O)c1ccc(NC(=O)c2cccc3cc4ccccc4nc23)cc1,-13.3% (inactive)
11,COc1ccc(S(=O)(=O)Nc2ccc(F)c(Cl)c2)cc1OC,-9.19% (inactive)
12,Cc1cc(C(=O)OCC(=O)N2CC(C)OC(C)C2)c(C)n1-c1ccccc1 (stereo not given),-17% (inactive)
13,CCN1CCS/C1=C/C=C/C1=[N+](CC)CCS1,-22.7% (inactive)
14,Cc1cccc(NC(=O)CSCC(=O)N2CCCc3ccccc32)c1,-14.1% (inactive)
15,COc1ccccc1NC(=O)NC1(C(=O)N2CCCCC2)CCCCC1,4.76% (inactive)
16,Cc1ccnc(SC2CC(=O)N(c3ccc(C(C)C)cc3)C2=O)n1 (stereo not given),7.69% (inactive)
17,Cc1cnccc1NC(=O)c1cccs1,-0.39% (inactive)
18,CC(C)(C)c1ccc(CC(=O)N2CCC2(C)C(=O)Nc2ccc(F)cc2F)cc1 (stereo not given),1.73% (inactive)
19,CCNc1nc(NCC)n2c(SCC(=O)Nc3ccccc3C(F)(F)F)nnc2n1,-4.19% (inactive)
20,CN(C)C(=O)c1ccc(-c2n[nH]c(=O)c3ccccc23)cc1,34.3% (inactive)

row,Compound,inhibition
1,Cn1c(=O)c2[nH]c(COc3ccc(C(C)(C)C)cc3)nc2n(C)c1=O,29.4% (inactive)
2,CCOC(=O)c1c(CN(CC)CC)n(C)c2cc(Br)c(O)cc12,6.72% (inactive)
3,CCN(C(=O)c1ccc(S(=O)(=O)N2CCC(C)CC2)cc1)C1CCS(=O)(=O)C1 (stereo not given),-0.29% (inactive)
4,Cc1ccc(-c2c[n+]3c(n2-c2ccccc2)CCC3)cc1,10.5% (inactive)
5,COc1cc(OC)cc(C(=O)NNC(=O)c2ccccn2)c1,10.7% (inactive)
6,CC1Sc2ccc(C(=O)Nc3ccc(S(=O)(=O)N(C)C)cc3)cc2NC1=O (stereo not given),9.77% (inactive)
7,Cn1c(=O)[nH]c(=O)c2c1nc(N1CCCCC1)n2CC(O)COc1ccc([N+](=O)[O-])cc1 (stereo not given),-27.8% (inactive)
8,Fc1cc2[nH]cnc2cc1Cl,-2.02% (inactive)
9,COc1cc2c(cc1OC)CN(C(=O)c1cc(S(=O)(=O)N3CCOCC3)ccc1C)CC2,1.45% (inactive)
10,Cc1cc(C)c(CN2CCN(C(=O)Cn3cnc4c(OCc5ccccc5)ncnc43)CC2)c(C)c1,4.65% (inactive)
11,O=C(Nc1ccc2c(c1)OCCO2)C(c1cc2ccccc2o1)N1CCN(C/C=C/c2ccccc2)CC1 (stereo not given),-6.79% (inactive)
12,COc1ccc(Nc2ncnc3ccc(C)cc23)cc1,26.8% (inactive)
13,CCOc1ccc(-c2cc(C(=O)Nc3ccc(C)c(NS(C)(=O)=O)c3)[nH]n2)c(C)c1,-14% (inactive)
14,Cc1cn(Cc2ccccc2Cn2cc(C)c(=O)[nH]c2=O)c(=O)[nH]c1=O,-23.2% (inactive)
15,CS(=O)(=O)Nc1cccc(NC(=O)C2Cc3c(-c4ccco4)ccnc3O2)c1 (stereo not given),22.6% (inactive)
16,COc1cc2c(cc1OC)C(C)N(C(=O)c1cc3ccccc3o1)CC2 (stereo not given),-4.6% (inactive)
17,COc1cc(/C=N/NC(=O)NC23CC4CC(CC(C4)C2)C3)ccc1OCC(N)=O,-24.7% (inactive)
18,CC(C)(C)OC(=O)N(CCc1ccccc1)Cc1ccc(OCc2cccc(NC(=O)C3CCCC3)c2)cc1,-0.88% (inactive)
19,COc1ccc(-c2cc(N3C(=O)Nc4ccccc4N3O)n[nH]2)c(OC)c1,25.8% (inactive)
20,O=C1CC(N2CCN(Cc3ccccc3)CC2)C(=O)N1 (stereo not given),-10.4% (inactive)
